Shown are actives, neighbours in structure and some others; about 6.5% of the full set was active somewhere.
LASV entry inh – inhibitors of Lassa virus binding or cell entry | Lassa virus pseudotype entry inhibition, cell reporter | Potency, µM (titrated, usually from 37.9 µM), hits mostly inhibitors | 300,000 tested, 1.2% active; calls by dose curve; tested in HEK293 cells; further: nearly all actives have a fitted effect of over 50% in size
VACV mCherry inh – vaccinia inhibition (mCherry reporter); AID 720579; Potency, µM (highest dose often 36.5 µM), most hits filed as inhibitors; 310,000 tested, 0.63% active; Vaccinia virus mCherry reporter infection, fluorescence; calls by dose curve; tested in A549 cells; further: nearly all actives have a fitted effect of over 35% in size
HCMV inh – blocks human cytomegalovirus replication; AID 1259415; activity change, negative = inhibition, % at 57.5 µM; 410,000 tested, 4.5% active; HFF cells, HCMV-luciferase reporter, 72 h; stronger effect = lower value; in the data active means activity change below about -60%; inconclusive means no clear call, values can overlap the other calls; inactive means above about -39%
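Inhibition of viral replication was scored as loss of reporter luminescence in HFFs infected with HCMV-luciferase (MOI 1 PFU/cell) for 72 h; compounds tested at 2 doses, normalized to buffer and Salinomycin controls.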
MARV entry inh – inhibitors of Marburg virus binding or cell entry; 300,000 tested, 1.8% active; Marburg virus pseudotyped entry inhibition, cell reporter; Potency, µM (doses to about 37.8 µM), hits mostly inhibitors; calls by dose curve; tested in HEK293 cells
VACV Venus inh – inhibitors of vaccinia virus (Venus reporter); Vaccinia virus Venus reporter expression, fluorescence; Potency, µM (highest dose often 36.5 µM), most hits filed as inhibitors; 330,000 tested, 0.46% active; AID 720580; calls by dose curve; tested in A549 cells; further: nearly all actives have a fitted effect of over 30% in size
FMDV inh – blocks foot and mouth disease virus; AID 1159524; FMDV antiviral cell-based qHTS; Potency, µM (top dose mostly 57.9 µM), hits mostly inhibitors; 410,000 tested, 1.2% active; calls by dose curve; tested in HEK293T cells; further: read-out not given here; nearly all actives have a fitted effect of over 45% in size
Numbers stand for hits; – = inactive; ? = inconclusive; · = no result shown.

SMILES | LASV entry inh | VACV mCherry inh | HCMV inh | MARV entry inh | VACV Venus inh | FMDV inh
CCCCC(=O)NC(c1ccc(N(C)C)cc1)c1ccc2cccnc2c1O (configuration not stated) | ? | 1.3µM | -102 | ? | – | –
CCCCC(=O)NC(c1ccc(N(CC)CC)cc1)c1ccc2cccnc2c1O (configuration not stated) | ? | ? | -96 | ? | ? | –
COC(=O)C1CCCCN1Cc1ccc2c(c1)CN(C(=O)c1cc(C)nc3cc(F)ccc13)CCO2 (configuration not stated) | · | – | · | · | – | –
CC(=O)N[C@@H](C)C(=O)NCC1Cc2cccc(-c3ccccc3C(F)(F)F)c2O1 (some centres not stated) | · | – | · | · | – | –
CC(=NNC(N)=S)c1ccc2cc3c(cc2c1)OCO3 | · | ? | – | · | 2µM | –
O=C(CCC(=O)OCC(=O)c1ccc(Cl)cc1)NC1CCCCC1 | – | · | -105 | – | · | –
CCOc1ccccc1NC(=O)c1cc2cc(C)ccc2n1C | ? | – | – | – | – | –
Cc1ccc(-c2cn(-c3ccc(SC(F)F)cc3)c3[n+]2CCC3)cc1 | – | – | -97.7 | ? | – | ?
COc1ccccc1CNC(=O)c1ccc(N2Cc3cccc(OC)c3Oc3ncccc32)s1 | – | – | – | · | – | –
COc1ccc(C(=O)NCCSc2c(C)[nH]c3ccccc23)cc1 | – | – | -96 | ? | – | –
c1ccc(-c2cc3c(ccc4nonc43)nn2)cc1 | – | – | – | – | – | –
O=c1cc2c(nn1Cc1ccccc1)-c1ccccc1CC2 | – | – | -100.3 | – | – | –
COc1ccc(N2CCN(C(c3ccccc3)c3nnnn3Cc3ccccc3)CC2)cc1 (configuration not stated) | · | – | · | · | – | ·
COc1ccc(C(C)C(=O)c2ccc(O)cc2O)cc1 (configuration not stated) | · | – | · | · | – | –
C/C(=N\NC(=O)c1ccc(Cl)c(Cl)c1)c1ccccn1 | 5.6µM | 1.3µM | -99 | ? | ? | –
Cc1cnc(-n2ncc(C(=O)NCCCc3ccncc3)c2C)nc1-c1ccc(F)cc1 | · | – | · | · | ? | –
CSc1ccc(NC(=O)Nc2cccn(Cc3ccccc3F)c2=O)cc1 | · | ? | -81 | · | ? | –
CCn1c(SC(C)C(=O)NCc2ccco2)nnc1-c1ccccc1 (configuration not stated) | · | – | · | · | – | ·
COc1ccc(CCN2C(=O)CSC2=Nc2ccc(C(C)C)cc2)cc1OC | 1.4µM | – | ? | ? | – | 20µM
O=C(Cn1nc(-c2ccccc2)c2cnc3ccccc3c21)Nc1ccccc1 | – | – | – | – | – | –
Oc1c(C(Nc2nccs2)c2ccc(C(F)(F)F)cc2)ccc2cccnc12 (configuration not stated) | ? | 7.1µM | – | 4.5µM | ? | ?
COc1cc(NC(=O)CNS(=O)(=O)c2cccs2)cc(OC)c1OC | – | – | – | · | – | –
COC(=O)c1ccc(OCCOc2ccccc2)cc1 | – | · | – | ? | – | –
Cc1cn2c(=O)c(S(=O)(=O)NCCc3ccccc3)c(C)nc2s1 | – | – | – | · | – | –
CC1(C(=O)Nc2ccccc2)Cc2c(-c3ccc4c(c3)OCO4)ccnc2O1 (configuration not stated) | · | – | – | · | – | –
SMILES | LASV entry inh | VACV mCherry inh | HCMV inh | MARV entry inh | VACV Venus inh | FMDV inh
COc1ccc(OC)c(Nc2ncnc3ccccc23)c1 | – | – | – | ? | – | –
CCOc1ccc(NC(=S)N(CCCN2CCOCC2)Cc2cn(C)c3ccccc23)cc1 | – | – | -92.5 | ? | – | –
COc1ccc(NC(=S)N(CCCN2CCOCC2)Cc2cn(C)c3ccccc23)cc1 | ? | – | -97.9 | ? | – | –
O=C(CC1CC1)N1CC(=O)N2[C@H](CO)[C@@H](c3ccc(Br)cc3)[C@@H]2C1 | · | · | – | · | · | ·
Cc1c(Br)cccc1NC(=O)C1(C)CCN1Cc1ccc(OC(C)C)cc1 (configuration not stated) | · | ? | ? | · | – | –
CC=COC(=O)N[C@@H](c1ccccc1)[C@]1(C(=O)OCC)CCCC1=O | · | · | · | – | · | ·
O=C1CC(=O)OC(c2ccc([N+](=O)[O-])cc2)O1 | · | 13µM | · | · | 13µM | 10µM
CC(C)CC(=O)NC(NC(=S)Nc1cccc2cccnc12)C(Cl)(Cl)Cl (configuration not stated) | ? | · | ? | 14.1µM | ? | –
O=C(Nc1ccncc1)c1cccn(Cc2ccccc2)c1=O | – | – | -75 | ? | – | ?

Source: PubChem BioAssay
